Common to all, as to details: concentration: 10 µM; 24 h
Experiment [1] deals with HCC1569. Put plainly: cell number relative to DMSO (% of DMSO); higher = more cells (less growth inhibition / toxicity). In outline: (§1)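 Compounds were applied at 10 µM for 24 h at 37 °C, in triplicate, to HCC1569 and TDF cells. The cells were then fixed and stained for H1.0, and nuclei were counterstained with DAPI. Nuclear H1.0 intensity or cell number is reported relative to the plate control as a percent, taking the median of replicates. Smoothing for positional effects was applied to HCC1569 values only.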

The test system of experiment [2] is TDF. The description is as above. In outline: as §1
Experiment [3] relates to TDF. Kind of experiment: H1.0 immunofluorescence intensity relative to DMSO (% of DMSO); higher = stronger H1.0 induction, active = 120 or more. In outline:
as §1

Experiment [4] concerns HCC1569. Kind of experiment: H1.0 immunofluorescence intensity relative to DMSO (% of DMSO); higher = stronger H1.0 induction, active = 140 or more. In outline:
as §1

Structures are written as SMILES.
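Throughout, for H1.0 immunofluorescence intensity relative to DMSO: TDF is a line of transformed human dermal fibroblasts of mesenchymal origin.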
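Throughout, for cell number relative to DMSO: TDF denotes transformed human dermal fibroblasts of mesenchymal origin.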

Regarding `CC(NC(=O)C(C#N)=Cc1ccc(O)c(O)c1)c1ccccc1` (stereo unspecified) [Tyrphostin AG 835], the cell number with HCC1569 [1] and in the experiment on TDF [2] was 87.3 in each case. Further, the H1.0 immunofluorescence intensity in the experiment with TDF [3] was 75 (inactive); with HCC1569 [4] it was 114 (inactive).
As for `NC(CO)(CO)CO.O=C(c1ccccc1)c1ccc2n1CCC2C(=O)O` (stereo unspecified) [Ketorolac tris salt], the cell number with HCC1569 [1] stood at 101; in the experiment on TDF [2], 111. Further, the results for the H1.0 immunofluorescence intensity in the experiment with TDF [3] and in the experiment with HCC1569 [4] were 94.5 (inactive) and 94.1 (inactive), respectively.
The corresponding values for `CC(CN1c2ccccc2Sc2ccccc21)N(C)C.Cl` (stereo unspecified) are 105, 105, 110 (inactive) and 112 (inactive).
`CCCCCCCCCCCCC(O)C(=O)O` (stereo unspecified) [2-Hydroxymyristic acid]: the cell number with HCC1569 [1] and in the experiment with TDF [2] was 103 in each case. Further, the H1.0 immunofluorescence intensity is 95.6 (inactive) in the experiment on TDF [3] and 102 (inactive) in the experiment on HCC1569 [4].
In the case of `CCN1CCN(c2cc3c(cc2F)c(=O)c(C(=O)O)cn3C2CC2)CC1` [Enrofloxacin], the results for the cell number with HCC1569 [1] and in the experiment on TDF [2] were 101 and 106, respectively. Besides, the H1.0 immunofluorescence intensity in the experiment on TDF [3] was 96.4 (inactive); with HCC1569 [4], 110 (inactive).
For `COCc1c(C(C)C)nc(C(C)C)c(C=CC(O)CC(O)CC(=O)O)c1-c1ccc(F)cc1` (stereo unspecified) [Cerivastatin], in that order: 97.3, 39, 166 (active) and 98.3 (inactive).
For `COc1cccc(C(=O)NCCN2CCN(c3ccc(Cl)cc3)CC2)c1`, in that order: 101, 109, 94.5 (inactive) and 92.3 (inactive).
As for `CC(=O)NNC(=O)N1Cc2ccccc2Oc2ccc(Cl)cc21`, the cell number with HCC1569 [1] amounted to 101; with TDF [2], 114. Further, the H1.0 immunofluorescence intensity was 91 (inactive) with TDF [3] and 103 (inactive) in the experiment with HCC1569 [4].
Take `Nc1c2c(nc3ccccc13)CCCC2` [Tacrine]: the cell number in the experiment on HCC1569 [1] was 102; in the experiment with TDF [2], 97.1. Moreover, the values for the H1.0 immunofluorescence intensity in the experiment with TDF [3] and with HCC1569 [4] were 95.7 (inactive) and 109 (inactive), respectively.

For the origin of these results see the supplement of paper PMC7156485.
